OPRM1-OPRD1 inv: inverse agonist of human OPRM1-OPRD1 heterodimerization; P35372+P41143; cell-based MOR-DOR heterodimer luminescence, inverse agonism; inhibition, % at 9.3 µM; 340,000 compounds, 0.21% hits; in the data active = inhibition above about 22%, passing the limit was not always enough;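 also: 0% = cells with DMSO and 100% = wells without cells with DMSO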
MOR-DOR ag: agonists of human mu-delta opioid receptor heterodimerization | 340,000 compounds, 0.3% hits | cells, OPRM1-OPRD1 heterodimerization, luminescence | activation, % at 9.3 µM | P35372+P41143;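 also: 0% = vehicle-treated cells and 100% = reference agonist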
HTR5A ag: counter-screen for OPRM1-OPRD1 agonists: human HTR5A agonism; activation, % at 9.3 µM; 340,000 compounds, 0.61% hits; HTR5A agonist assay, luminescence, cell-based; in the data active = activation mostly above about 9.5%, no sharp cut-off; inactive = mostly below about 7.6%;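 also: 0% = cells with vehicle only and 100% = reference agonist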
Target sequence (P47898 whole entry, looked up): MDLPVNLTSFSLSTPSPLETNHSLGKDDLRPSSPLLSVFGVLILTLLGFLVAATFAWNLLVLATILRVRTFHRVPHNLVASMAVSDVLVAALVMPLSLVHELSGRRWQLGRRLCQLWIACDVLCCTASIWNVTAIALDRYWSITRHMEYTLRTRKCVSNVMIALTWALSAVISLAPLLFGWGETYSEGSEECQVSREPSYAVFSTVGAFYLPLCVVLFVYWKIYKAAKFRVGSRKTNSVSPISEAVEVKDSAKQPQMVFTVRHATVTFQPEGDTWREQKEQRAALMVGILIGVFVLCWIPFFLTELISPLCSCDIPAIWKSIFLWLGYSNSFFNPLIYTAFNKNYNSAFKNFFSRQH
HTR5A inv ag: counter-screen for OPRM1-OPRD1 inverse agonists: human HTR5A inverse agonism. P47898. HTR5A cell line, luminescence. inhibition, % at 9.3 µM. 340,000 compounds, 0.083% hits; in the data active = inhibition mostly above about 23%, no sharp cut-off; inactive = mostly below about 18%;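 also: 0% = cells with DMSO and 100% = no-cell wells with DMSO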
MOR-DOR ag conf: confirmation of human OPRM1-OPRD1 heterodimerization agonists. shares compounds with MOR-DOR ag. cells, MOR-DOR heterodimerization, luminescence complementation. activation, % at 9.3 µM. 830 compounds, 45% hits. AID 504904;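 also: 0% = vehicle-treated cells and 100% = reference agonist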
HTR5A ag ctr2: counter-screen for OPRM1-OPRD1 agonists: human HTR5A agonism. shares compounds with MOR-DOR ag. HTR5A agonist counterscreen, cell luminescence. activation, % at 9.3 µM. 830 compounds, 8% hits; in the data active = activation above about 17%;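 also: 0% = vehicle-treated cells and 100% = reference agonist response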
Starred values were filed as active, the others as inactive. In the library only some 1.1% were active in any assay of this set; here they are far more common. Rule as the data show it, unless noted: active = activation above about 18%; inactive = the rest.

Screening CC(NS(=O)(=O)c1ccc(Br)s1)c1ccccc1 (stereo unspecified) returned OPRM1-OPRD1 inv -7, MOR-DOR ag 1, HTR5A ag -2 and HTR5A inv ag 7.
`CCN(CC)CCCN(C(=O)c1cccs1)c1nc(-c2ccc(OC)cc2)cs1` gave OPRM1-OPRD1 inv -266, MOR-DOR ag 51*, HTR5A ag 3, HTR5A inv ag 21, MOR-DOR ag conf 1 and HTR5A ag ctr2 27*.
Screening Cc1c(CCOC(=O)c2cc([N+](=O)[O-])cc([N+](=O)[O-])c2)sc[n+]1CC(=O)c1ccccc1 returned OPRM1-OPRD1 inv -25, MOR-DOR ag 5, HTR5A ag 6 and HTR5A inv ag -18.
`Cc1ccc2nc(-c3ccc(NC(=O)Cc4cccs4)cc3)[nH]c2c1` gave OPRM1-OPRD1 inv -135, MOR-DOR ag 23*, HTR5A ag -8, HTR5A inv ag 18, MOR-DOR ag conf 18 and HTR5A ag ctr2 6.
Screening CN(C)C(CNC(=O)c1cc2ccccc2oc1=O)c1ccccc1 (stereo unspecified) returned OPRM1-OPRD1 inv -255, MOR-DOR ag 31*, HTR5A ag 2, HTR5A inv ag -2, MOR-DOR ag conf 133* and HTR5A ag ctr2 -3.
For COc1ccc(-c2nn(-c3ccccc3C)cc2CNCc2cccnc2)cc1F the results were OPRM1-OPRD1 inv -328, MOR-DOR ag 72*, HTR5A ag -4, HTR5A inv ag 19, MOR-DOR ag conf 134* and HTR5A ag ctr2 5.
CC(=O)CSc1ccc(-c2nc3cc(C)c(C)cc3[nH]2)cn1 was read as OPRM1-OPRD1 inv -242, MOR-DOR ag 47*, HTR5A ag -6, HTR5A inv ag -13, MOR-DOR ag conf 32* and HTR5A ag ctr2 0.
`Cn1c(CN2CCCCC2)nc2cc(NC(=O)c3ccccc3Cl)ccc21` gave OPRM1-OPRD1 inv 6, MOR-DOR ag -1, HTR5A ag -1 and HTR5A inv ag 6.
`COc1ccc(C2CC(c3ccc4ccccc4c3OC(C)=O)=NN2C(C)=O)cc1` (stereo unspecified) gave OPRM1-OPRD1 inv inactive, MOR-DOR ag 129*, HTR5A ag -3, HTR5A inv ag 10, MOR-DOR ag conf 21* and HTR5A ag ctr2 10.
`Cc1ccc2cc(C3CC(c4ccco4)=NN3S(C)(=O)=O)c(Cl)nc2c1` (stereo unspecified) gave OPRM1-OPRD1 inv 14, MOR-DOR ag -3, HTR5A ag -6 and HTR5A inv ag 18.
For O=C(OCC(=O)c1ccccc1Br)c1ccccn1 the results were OPRM1-OPRD1 inv 10, MOR-DOR ag -2, HTR5A ag -2 and HTR5A inv ag 22.
Screening COC(=O)C1=C(O)/C(=C\c2ccc(CNC(=O)C(=O)Nc3ccc(C)cc3)o2)N=C1C returned OPRM1-OPRD1 inv -1, MOR-DOR ag 0, HTR5A ag -6 and HTR5A inv ag 13.
For CC(C)C(OC(=O)Cn1nnc2ccccc21)C(=O)NC1CCCC1 (stereo unspecified) the results were OPRM1-OPRD1 inv 13, MOR-DOR ag -2, HTR5A ag -3 and HTR5A inv ag -10.
For N#C/C(=C(/O)COC(=O)COc1cccc(Br)c1)c1nc2ccccc2[nH]1 the results were OPRM1-OPRD1 inv -143, MOR-DOR ag 26*, HTR5A ag 7, HTR5A inv ag -19, MOR-DOR ag conf 14 and HTR5A ag ctr2 0.
`COc1ccc2c(c1)c(N=NC(N)=S)c(O)n2CC(=O)c1ccccc1` gave OPRM1-OPRD1 inv -110, MOR-DOR ag 19*, HTR5A ag 7, HTR5A inv ag -29, MOR-DOR ag conf 15 and HTR5A ag ctr2 8.
For OCCc1ccc(O)cc1 the results were OPRM1-OPRD1 inv 18, MOR-DOR ag -3, HTR5A ag 10 and HTR5A inv ag -37.
`O=C(CSc1nnnn1-c1cccc2ccccc12)NC(C(=O)O)(c1ccccc1)c1ccccc1` gave OPRM1-OPRD1 inv 6, MOR-DOR ag -1, HTR5A ag 1 and HTR5A inv ag -8.
`Cc1ccc(Cn2c(=N)n(CC(O)COc3ccccc3)c3ccccc32)cc1` (stereo unspecified) gave OPRM1-OPRD1 inv -140, MOR-DOR ag 24*, HTR5A ag -5, HTR5A inv ag 8, MOR-DOR ag conf 61* and HTR5A ag ctr2 2.
For COc1ccc(-c2nonc2NC(=O)c2ccco2)cc1OC the results were OPRM1-OPRD1 inv 8, MOR-DOR ag -2, HTR5A ag -4 and HTR5A inv ag 8.
Screening O=C1C=CC(=O)c2c(O)c(N3CCN(CCOCCO)CC3)c(Br)c(O)c21 returned OPRM1-OPRD1 inv -123, MOR-DOR ag 25*, HTR5A ag -2, HTR5A inv ag 8, MOR-DOR ag conf 6 and HTR5A ag ctr2 -4.
For CC1CCCN(S(=O)(=O)c2ccc(NC(=O)C3CCN(C(=O)c4ccco4)CC3)cc2)C1 (stereo unspecified) the results were OPRM1-OPRD1 inv 6, MOR-DOR ag -1, HTR5A ag 1 and HTR5A inv ag -6.
For COCCn1c(C)cc(/C=C2\NC(=S)N(C)C2=O)c1C the results were OPRM1-OPRD1 inv 5, MOR-DOR ag -1, HTR5A ag -1 and HTR5A inv ag 2.
O=S(=O)(Nc1ccccc1)C1CCCCC1 was read as OPRM1-OPRD1 inv 0, MOR-DOR ag 0, HTR5A ag 0 and HTR5A inv ag 2.
Screening OCC1(CCc2ccccc2)CCN(Cc2cccn2-c2cccnc2)CC1 returned OPRM1-OPRD1 inv inactive, MOR-DOR ag 144*, HTR5A ag -12, HTR5A inv ag 3, MOR-DOR ag conf 384* and HTR5A ag ctr2 2.
Screening CC1CCCCC12NC(=O)N(CC(=O)OCC(=O)c1ccc(OC(F)F)cc1OC(F)F)C2=O (stereo unspecified) returned OPRM1-OPRD1 inv 28, MOR-DOR ag -6, HTR5A ag 5 and HTR5A inv ag -12.
Screening Cc1ccc(NC(=O)c2ncn(CCCN[C@H](C)c3cccc4ccccc34)n2)cc1C returned OPRM1-OPRD1 inv -393, MOR-DOR ag 85*, HTR5A ag 6, HTR5A inv ag -22, MOR-DOR ag conf 56* and HTR5A ag ctr2 -1.
Screening CC1CC(C)(C)NC(=S)N1CCC(=O)N1CCN(c2ccccc2)CC1 (stereo unspecified) returned OPRM1-OPRD1 inv 11, MOR-DOR ag -2, HTR5A ag -2 and HTR5A inv ag 7.
O=C(NCCC1=CCCCC1)c1cccc(S(=O)(=O)N2CCCCC2)c1 was read as OPRM1-OPRD1 inv -4, MOR-DOR ag 1, HTR5A ag 1 and HTR5A inv ag 4.
